Assay results taken from the supplement of paper PMC6555819.

What follows are sequences tested on PPARg:RXRa 270nM:90nM, anti-RXR (NR concentration 270 nM, RXRa partner concentration 90 nM) (assay: PBM binding z-score (relative to random genomic background probes); higher = stronger binding; sequences stand for … in GC…GCGATTGACAGCGTAGAATGAAGG).
How it was run: (§1)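 Ligand-free nuclear receptor dimers were bound for 1 h to custom Agilent 4×180K protein-binding microarrays. Detection used antibodies against each partner (one per run). Binding z-scores rest on regression-normalized fluorescence, with random background probes as the reference.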

Row | Sequence | PBM binding z-score
1 | CGTCCAAGGTGAGAGAGGTCAGTGAATGCCGAGT | 1.7
2 | ACACGGAGGACAAAGGTCAGAGCTACGCCAGTGA | 7.26
3 | AGTCAAAGTTCGTCTAGGTAACGTAAGATATGCT | 3.39
4 | AAAACAGGGTCACTAGGCCAGAGTAGGTACGAAT | 7.23
5 | ACAGACAGGTGAGTGAAGGTAATTCAGCTGGACG | 0.152
6 | ATCTCTAGGTAACCAAGTTCAATGAATGCCGAAC | 1.15
7 | GGAACGAGGGCAAGTTGATAGCGGAGTTTGATGG | 1.16
8 | ACCATTAGTTGAGACGAGGGCAACCGATAGGTTG | -0.0707
9 | ATATGTAGGTTATCGGTTCATTCAGTTTGCGCAT | 5.22
10 | AGAATGAGGTTAAGAACAGGGAAACAGAATACAT | 2.05
11 | TCTCGGAGGCCACGAAAGGTCAGAGCTCGACATC | 2.91
12 | TCTAGTTGGTCAAAGGTCATACACTCGAAATGCG | 9.47
13 | CTAACTAGGTCAAGGACAGTGAATCTCCGCACGC | 6.92
14 | TTGCCTAGGTCAGATCGGGCCAGTATACGCTATA | 0.852
15 | ACTACTTGGTCAGCTGAGGTCACACACAATTCGG | 2.68
16 | CGTCCAAGGTCAGCAAGTCAGTGAAAGCGACGTG | 3.14
17 | CCTTTCGGGTCACGAGGTTATAGCACGACGAGCG | 6.75
18 | CGTCAAAATTCAACTAAGGTAACGTAAAGCACGC | 0.127

Each sequence was assayed on PPARg:RXRa 30nM:10nM, anti-RXR (NR concentration 30 nM, RXRa partner concentration 10 nM) in the same assay as above.
How it was run: as §1

Row | Sequence | PBM binding z-score
19 | AGAATCAGGTTATTAAGATCAGGGAATTGCGGTC | 0.466
20 | TCGAGTAGGTTAGGGGTATTCAGAATGGCGTCGA | 2.28
21 | CCTACTGGGCCCTTCAGAGGTCATTGATCATATG | 0.162
22 | GAGACTGGGGCAAAGCAGGTTACCATAAGGTTGG | 0.147
23 | CCCACTGGGCCACGAAAGGTCATTGATTCAGTGA | 1.85
24 | CCAGACAGGTGAGAAGGTCACTCAGCCTCGATTA | 0.629
25 | ATCGAAAGCTCGTGAGGTGAGTATACAGAAAGGC | 0.112
26 | TCTAGTTGGTCAAAGGTCACACATTCGAAATGCG | 10.8
27 | TAGCGTAGGTCAGATCGGGCCAGTATACGCTATA | 0.0137
28 | TCTGGTAGATCAAAGGTTAAGAAAGCCGAAGCCT | 5.92
29 | CGTCCAAGGTCAAGGTCAGTCAAAGAGACTCGAA | 2.6
30 | TCATATAGGTAAAGGTGAAAGTCGAACGATATGA | 4.42
31 | ACAGACAGGTGAGTGAAGGCAACTCAGCTGGACG | -0.458
32 | AGAATGAGGTTATTAAGCTCAGGGAATTGCGGTC | -0.0679
33 | CGTCCAAGGTAAGCAGGTCAGTGAAAGCGACGTG | -0.743
34 | ACTAGTTTGTCAGCTGAGGTCACACACAATTCGG | 0.672
35 | TCTTGTAGATCAGCAGGTTCAGAAAGCTGGCCAA | 2.02
36 | ACAGACAGGTGAGTGAAGGAAACTCAGCTGGACG | -0.177
37 | TCTTGTAGATCAAAAGAGGTTAAGAAAGTGCGCT | 2.62
38 | TTACCGAGGTGAAGGTCGTTGATCCCTCTGTAGA | 1.61

Row | Sequence | PBM binding z-score
39 | CCGAGTAGGTTATGAGGCATTCAGGCAACGGTGA | 0.331
40 | CGAACTAGGTCATGCAGGACAGTGAATACATTGA | 3.69
41 | CGTCCAAGGTGAGAGAGGTCAGTGAATGCCGAGT | 0.115
42 | ACACGGAGGACAAAGGTCAGAGCTACGCCAGTGA | 5.39
43 | AGTCAAAGTTCGTCTAGGTAACGTAAGATATGCT | 1.44
44 | AAAACAGGGTCACTAGGCCAGAGTAGGTACGAAT | 4.36
45 | ACAGACAGGTGAGTGAAGGTAATTCAGCTGGACG | -0.212
46 | ATCTCTAGGTAACCAAGTTCAATGAATGCCGAAC | 0.497
47 | GGAACGAGGGCAAGTTGATAGCGGAGTTTGATGG | 0.00794
48 | ACCATTAGTTGAGACGAGGGCAACCGATAGGTTG | 0.0624
49 | ATATGTAGGTTATCGGTTCATTCAGTTTGCGCAT | 2.65
50 | AGAATGAGGTTAAGAACAGGGAAACAGAATACAT | 0.811
51 | TCTCGGAGGCCACGAAAGGTCAGAGCTCGACATC | 2.22
52 | TCTAGTTGGTCAAAGGTCATACACTCGAAATGCG | 9.65
53 | CTAACTAGGTCAAGGACAGTGAATCTCCGCACGC | 4.93
54 | TTGCCTAGGTCAGATCGGGCCAGTATACGCTATA | -0.179
55 | ACTACTTGGTCAGCTGAGGTCACACACAATTCGG | 0.841
56 | CGTCCAAGGTCAGCAAGTCAGTGAAAGCGACGTG | 0.523
57 | CCTTTCGGGTCACGAGGTTATAGCACGACGAGCG | 2.96
58 | CGTCAAAATTCAACTAAGGTAACGTAAAGCACGC | -0.0256

The sequences below were run on PPARg:RXRa 90nM:30nM, anti-RXR (NR concentration 90 nM, RXRa partner concentration 30 nM) in the same assay as above.
How it was run: as §1

Row | Sequence | PBM binding z-score
59 | AGAATCAGGTTATTAAGATCAGGGAATTGCGGTC | 0.97
60 | TCGAGTAGGTTAGGGGTATTCAGAATGGCGTCGA | 2.99
61 | CCTACTGGGCCCTTCAGAGGTCATTGATCATATG | 0.866
62 | GAGACTGGGGCAAAGCAGGTTACCATAAGGTTGG | 1.35
63 | CCCACTGGGCCACGAAAGGTCATTGATTCAGTGA | 3.53
64 | CCAGACAGGTGAGAAGGTCACTCAGCCTCGATTA | 1.98
65 | ATCGAAAGCTCGTGAGGTGAGTATACAGAAAGGC | -0.368
66 | TCTAGTTGGTCAAAGGTCACACATTCGAAATGCG | 10.5
67 | TAGCGTAGGTCAGATCGGGCCAGTATACGCTATA | 0.225
68 | TCTGGTAGATCAAAGGTTAAGAAAGCCGAAGCCT | 6.95
69 | CGTCCAAGGTCAAGGTCAGTCAAAGAGACTCGAA | 4.69
70 | TCATATAGGTAAAGGTGAAAGTCGAACGATATGA | 4.75
71 | ACAGACAGGTGAGTGAAGGCAACTCAGCTGGACG | -0.591
72 | AGAATGAGGTTATTAAGCTCAGGGAATTGCGGTC | 0.636
73 | CGTCCAAGGTAAGCAGGTCAGTGAAAGCGACGTG | -0.154
74 | ACTAGTTTGTCAGCTGAGGTCACACACAATTCGG | 1.86
75 | TCTTGTAGATCAGCAGGTTCAGAAAGCTGGCCAA | 1.52
76 | ACAGACAGGTGAGTGAAGGAAACTCAGCTGGACG | -0.368
77 | TCTTGTAGATCAAAAGAGGTTAAGAAAGTGCGCT | 2.16
78 | TTACCGAGGTGAAGGTCGTTGATCCCTCTGTAGA | 3

Row | Sequence | PBM binding z-score
79 | CCGAGTAGGTTATGAGGCATTCAGGCAACGGTGA | 1.44
80 | CGAACTAGGTCATGCAGGACAGTGAATACATTGA | 5.66
81 | CGTCCAAGGTGAGAGAGGTCAGTGAATGCCGAGT | 1.07
82 | ACACGGAGGACAAAGGTCAGAGCTACGCCAGTGA | 7.07
83 | AGTCAAAGTTCGTCTAGGTAACGTAAGATATGCT | 2.71
84 | AAAACAGGGTCACTAGGCCAGAGTAGGTACGAAT | 6.34
85 | ACAGACAGGTGAGTGAAGGTAATTCAGCTGGACG | -0.193
86 | ATCTCTAGGTAACCAAGTTCAATGAATGCCGAAC | 0.824
87 | GGAACGAGGGCAAGTTGATAGCGGAGTTTGATGG | 0.229
88 | ACCATTAGTTGAGACGAGGGCAACCGATAGGTTG | -0.228
89 | ATATGTAGGTTATCGGTTCATTCAGTTTGCGCAT | 4.65
90 | AGAATGAGGTTAAGAACAGGGAAACAGAATACAT | 1.34
91 | TCTCGGAGGCCACGAAAGGTCAGAGCTCGACATC | 2.46
92 | TCTAGTTGGTCAAAGGTCATACACTCGAAATGCG | 10.2
93 | CTAACTAGGTCAAGGACAGTGAATCTCCGCACGC | 6.92
94 | TTGCCTAGGTCAGATCGGGCCAGTATACGCTATA | 0.0126
95 | ACTACTTGGTCAGCTGAGGTCACACACAATTCGG | 1.7
96 | CGTCCAAGGTCAGCAAGTCAGTGAAAGCGACGTG | 1.9
97 | CCTTTCGGGTCACGAGGTTATAGCACGACGAGCG | 5.52
98 | CGTCAAAATTCAACTAAGGTAACGTAAAGCACGC | 0.246
